This excerpt belongs to a sample that is enriched for hits.
LmPK inh: qHTS Assay for Inhibitors of Leishmania Mexicana Pyruvate Kinase (LmPK). Q27686. purified LmPK, Kinase-Glo ATP luminescence, 1 h. Potency, µM (top dose mostly 57.5 µM), inactives show at the highest dose activity change, negative = inhibition, most hits filed as inhibitors. 290,000 tested, 0.37% active. AID 1721, 2009; note: potency is the fitted concentration of half-maximal effect; % is set by controls: 0 for no effect and ±100 for the full control effect
Target sequence (Q27686 whole entry, looked up): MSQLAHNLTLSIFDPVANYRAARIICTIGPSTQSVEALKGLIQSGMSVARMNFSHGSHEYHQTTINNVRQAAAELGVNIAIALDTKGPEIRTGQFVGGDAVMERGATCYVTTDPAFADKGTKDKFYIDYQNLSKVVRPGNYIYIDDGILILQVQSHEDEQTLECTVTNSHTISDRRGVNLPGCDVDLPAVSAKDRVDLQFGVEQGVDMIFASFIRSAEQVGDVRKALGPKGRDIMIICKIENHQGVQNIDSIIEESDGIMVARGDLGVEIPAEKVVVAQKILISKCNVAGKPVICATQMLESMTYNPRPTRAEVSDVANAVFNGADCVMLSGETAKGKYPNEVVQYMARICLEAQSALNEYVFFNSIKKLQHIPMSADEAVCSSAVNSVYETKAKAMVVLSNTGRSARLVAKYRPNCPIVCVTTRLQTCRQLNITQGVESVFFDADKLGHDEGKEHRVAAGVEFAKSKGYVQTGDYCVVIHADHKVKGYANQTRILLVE
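Purified LmPK (0.1 nM) converted ADP (0.1 mM) to ATP with PEP (0.5 mM) in imidazole buffer pH 7.2 with KCl and MgCl2, 1 h at room temperature. ATP was read by Kinase-Glo luminescence; data normalized to uninhibited and no-enzyme controls.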
Cycloheximide cs: Cycloheximide Counterscreen for Small Molecule Inhibitors of Shiga Toxin. max response, %. 300,000 tested, 12% active. cell reporter, cycloheximide protein synthesis inhibition counterscreen; in the data active = max response mostly above about 13%, no sharp cut-off; inactive = mostly below about 14%; note: read at 38.3 µM for the half of the compounds with a filed dose; 0% is about no effect
SARS PLP yeast: qHTS of Yeast-based Assay for SARS-CoV PLP; S. cerevisiae expressing SARS-CoV PLpro, growth rescue; Potency, µM (series often up to 32.9 µM), without a hit: at the highest dose activity, positive = growth rescue, hits mostly activators; 330,000 tested, 0.19% active; AID 485353, 2010; calls by dose curve; note: potency is the fitted concentration of half-maximal effect; 0% is about no effect; nearly all actives have a fitted effect of over 55% in size
Shiga inhibitor: A qHTS for Small Molecule Inhibitors of Shiga Toxin; Vero cells, Shiga toxin protein synthesis inhibition reporter; inhibition, % at 38.7 µM; 290,000 tested, 9.2% active; in the data active = inhibition mostly above about 28%, no sharp cut-off; inactive = mostly below about 43%; note: 0% is about no effect
TbPYK inhibitor: qHTS of Trypanosoma Brucei Inhibitors; TbPYK enzyme, Kinase-Glo Plus ATP luminescence, 45 min; Potency, µM (series often up to 76.8 µM), inactives show at the highest dose activity, negative = inhibition, actives largely listed as inhibitors; pyruvate kinase (Trypanosoma brucei), Q57TT1; 410,000 tested, 0.12% active; note: potency is the fitted concentration of half-maximal effect; % is set by controls: 0 for no effect and ±100 for the full control effect; nearly all actives have a fitted effect of over 50% in size
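Luminescent Kinase-Glo Plus end-point after 45 min room-temperature reaction of T. brucei pyruvate kinase started with 130 uM ADP (final). Buffer TEA 50 mM pH 7.2 with KCl, MgCl2, BSA, Tween-20; titration-based qHTS with fitted concentration-effect curves.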
NS1 function inh: qHTS Assay for Inhibitors of Influenza NS1 Protein Function | Potency, µM (titrated, usually from 46.1 µM), for the others: top-dose activity, positive = more growth | 270,000 tested, 0.4% active; calls by dose curve; note: potency is the fitted concentration of half-maximal effect; actives are rising curves; nearly all actives have a fitted effect of over 50% in size
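S. cerevisiae expressing influenza A NS1, grown in glucose, washed, then diluted 1:100 into pH 6.0 -URA galactose medium with 23 nl compound. Growth recovery read as OD600; NS1-free strain serves as control.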
The depositor's hits bear a star; ? = inconclusive; · = no result given. Unless noted, calls come from the whole dose curve; as a rule, active = well fitted curve in the direction sought with a large enough effect; inconclusive = small, poorly fitted or top-dose-only effect, or another doubt; inactive = no such curve, though single readings can be large; an effect the other way counts as inactive or inconclusive.

SMILES	LmPK inh	Cycloheximide cs	SARS PLP yeast	Shiga inhibitor	TbPYK inhibitor	NS1 function inh
CCc1nnc(NC(=O)c2cccc(NC(=O)C(C)C)c2)s1	-6%	45*	1%	67	-8%	14%
COC(=O)c1c(-c2ccc(Cl)cc2)noc1N1CCN(c2ccc(OC)cc2)CC1	·	·	·	·	-8%	·
COc1cc(OC)cc(C(=O)NC(=S)NCc2ccco2)c1	-1%	-2	15%	-14	-19%	2%
COc1ccccc1N1CCN(C(=O)c2c(C)oc3ncn(C)c(=O)c23)CC1	·	·	·	·	0%	·
Cc1cc(/C=N/NC(=O)c2ccsc2)c(C)n1-c1cnccn1	-1%	42*	-1%	87*	-7%	2%
CN(C)c1ccc(/C=N/n2c(-c3ccccc3Br)n[nH]c2=S)cc1	-21%	17*	1%	54	?	15%
Cc1cn(CCC(=O)Nc2ccccc2N2CCOCC2)c2ccccc12	2%	50*	0%	75*	-1%	0%
COc1ccccc1OCC(=O)Nc1cccc(-c2nnc(-c3ccco3)o2)c1	3%	36*	1%	82*	-17%	·
NC(=O)c1cc(S(=O)(=O)N2CCOCC2)cs1	-2%	-1	1%	9	3%	0%
C/C(=N\NC(=O)COc1cc(C)cc(C)c1)c1ccc(N2CCOCC2)cc1	6%	-3	-7%	-9	3%	-4%
CC(C)OC(=O)c1ccc(COC(=O)c2cccc(-c3nnc(-c4ccccc4)o3)c2)cc1	-4%	17*	-5%	32	-9%	-1%
CCCC(=O)Nc1nnc(-c2ccco2)s1	0%	40*	-4%	58*	1%	-19%
CC(C)(C)c1ccc(OCC(=O)NCc2ccco2)c(Br)c1	-11%	30*	-17%	58	0%	-68%
O=C(OCCN1C(=O)c2ccccc2C1=O)c1ccccc1	-13%	24*	0%	18	2%	·
Cc1ccc(C)c(-n2c(-c3ccc4c(c3)OCO4)n[nH]c2=S)c1	4µM*	2	5%	15	5µM*	10%
O=C(c1ccc2c(c1)OCCO2)C1CCN(C(=O)Nc2ccc(F)cc2)CC1	0%	15	-5%	19	-8%	-1%
Cc1cc(=O)[nH]c(N=N/C(=N/Nc2ccc(O)cc2)c2ccccc2)n1	?	49*	3%	100*	-16%	-64%
COC(=O)CCC(C(=O)CN1C(=O)c2ccccc2C1=O)N1C(=O)c2ccccc2C1=O (stereo not drawn)	·	·	·	·	-8%	·
CCOC(=O)c1[nH]c(C)c(CN(CCc2ccccc2)S(C)(=O)=O)c1C	5%	-1	-8%	-21	-1%	-12%
CCC(=O)N1CCN(c2ccc(NC(=O)c3cc4ccccc4o3)cc2Cl)CC1	-1%	17*	-19%	-3	4%	-2%
O=C(Cn1cnc2ccccc21)c1ccc(Br)cc1	-2%	22*	-1%	24	0%	3%
CC(C)(C)C1=CC=C(C(C)(C)C)C(=O)C1=O	22µM*	-2	0%	0	·	-1%
Cc1cccc(NC(=O)c2sc3nc(C)nc(N4CCOCC4)c3c2C)c1	·	·	·	·	12%	·
CCOc1ccc2nc(NC(=O)C3CSC4(C)CCC(=O)N34)sc2c1 (stereo not drawn)	·	·	-6%	·	10%	·
Cn1c(SCC(=O)N2CCCC2=O)nc2ccccc2c1=O	·	·	2%	·	-1%	·
SMILES	LmPK inh	Cycloheximide cs	SARS PLP yeast	Shiga inhibitor	TbPYK inhibitor	NS1 function inh
COc1ccc(-c2nn(-c3ccccc3)cc2C2NC(=O)NC(C)=C2C(=O)OC(C)C)cc1Cl (stereo not drawn)	·	·	·	·	-11%	·
O=C(NCCOc1cccc2cccnc12)c1cccs1	3%	22	0%	46*	2%	·
COc1ccc(Cl)cc1NC(=O)c1cnccn1	-4%	13*	-3%	20	3%	-36%
O=C(COC(=O)/C=C/c1ccccc1)Nc1ccccc1Br	-1%	10	-13%	-9	0%	2%
CCOC(=O)c1c(C)[nH]c2cc(Br)c(OC)cc12	0%	18*	-6%	1	0%	-45%
CC(=O)Nc1ccc(CN(C)c2c(C)nc3ccc(C(=O)N4CCN(c5ccccc5)CC4)cn23)cc1	·	·	·	·	-9%	·
COC(=O)c1ccccc1NC1=C/C(=N\S(=O)(=O)c2cccs2)c2ccccc2C1=O	18µM*	28*	-12%	41	-5%	4%
O=C1c2ccccc2C(Nc2ccccc2)N1c1ccc(Cl)cn1 (stereo not drawn)	4%	71*	6%	169*	-4%	3%
CC1CN(C(=O)CCCN2C(=O)c3ccccc3C2=O)CC(C)O1 (stereo not drawn)	-1%	-3	0%	-5	-2%	-2%
CCOc1ccc(NC(=S)N2CCC(NC(=O)C3CCCCC3)CC2)cc1	4%	4	0%	-10	-3%	-1%
Cc1nc2ccccc2n1CCc1nc2c3ccccc3nc(SCc3cccc(F)c3)n2n1	·	·	·	·	1%	·
CN(C)c1ccc(/C=N/OC(=O)Nc2ccccc2Cl)cc1	3%	22*	-3%	95*	-2%	·
CCCOc1ccc(C(=O)Nc2ccc(NC(=O)c3cccc(Cl)c3)cc2)cc1	·	·	·	·	7%	·
O=C(Nc1ccccc1)c1cccc(N2C(=O)CCC2=O)c1	0%	-3	3%	-13	0%	3%
Cc1ccsc1-c1ccnc(-n2cccc2)n1	-2%	22*	-2%	52*	1%	?
COC(=O)Cn1c(SCc2ccccc2)nc2ccccc21	-8%	18*	-9%	48	-6%	-16%
Nc1ccccc1C(=O)OCC(=O)N1CCc2ccccc21	-2%	39*	-4%	79*	3%	-9%
Cc1cc(C)cc(C(=O)N[C@@H](C)C(=O)N2CCC3(CC2)NCCc2[nH]cnc23)c1	8%	-5	0%	-4	0%	-14%
c1ccc2c(c1)SCc1c-2[nH]c2ccccc12	·	15*	·	47*	·	·
Cc1ccc(-c2noc(CSc3nc(N)cc(N)n3)n2)cc1	-2%	53*	-7%	87*	5%	9%
Cc1cc(Cl)ccc1NC(=O)C1COc2ccccc2O1 (stereo not drawn)	1%	37*	-12%	87*	4%	-41%
COC1CCN(C(=O)c2ccc3oc(C(C)C)nc3c2)CC1	-2%	23*	1%	20*	1%	-1%
O=S(=O)(NC1CCCC1)c1cccc(-c2nnc(-c3ccccc3)o2)c1	7%	30*	1%	7	-7%	8%

Assay outcomes (PubChem)
